The nature of experiment [1]: qHTS assay to test for compound auto fluorescence at 535 nm (green) in HEK293 cells (AID 720680). A general note: qHTS replaces the single test concentration by a dilution series.
A short description of experiment [2]: qHTS assay to test for compound auto fluorescence at 460 nm (blue) in HEK293 cell free culture (AID 720681). The method, boiled down:
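Test compounds were pinned into cell-free culture medium (DMEM with 10% FBS) and fluorescence was read directly at Ex/Em 405/460 nm. Signals were expressed as fluorescence equivalents of triamterene, with DMSO vehicle as control.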

Experiment [3] is described as follows: qHTS assay to test for compound auto fluorescence at 535 nm (green) in HEK293 cell free culture (AID 720682). The method, boiled down:
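Cell-free medium (DMEM, 10% FBS) receives compound or DMSO by pintool. Plate read directly at Ex 485/Em 535 nm. Signal converted to fluorescein equivalency.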

Experiment [4] in a line: qHTS assay to test for compound auto fluorescence at 590 nm (red) in HEK293 cell free culture (AID 720683). In short, it runs like this:
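Tox21 10K library compounds were pinned into cell-free DMEM with 10% FBS and fluorescence was read at excitation 540 nm. Activity is expressed as Rose Bengal sodium equivalency.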

Experiment [5] in a line: qHTS assay to test for compound auto fluorescence at 590 nm (red) in HepG2 cell free culture (AID 720684). The method, boiled down: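 Ex 540 / Em 590 nm read of compound in cell-free MEM (10% FBS). Rose Bengal sodium reference.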
Experiment [6] in a line: qHTS assay to test for compound auto fluorescence at 460 nm (blue) in HepG2 cell free culture (AID 720685). In short, it runs like this: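 Cell-free plates of MEM plus 10% FBS received 23 nL compound or DMSO vehicle; blue-channel (405/460 nm) intensity scored against triamterene as reference fluorophore.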
A short description of experiment [7]: qHTS assay to test for compound auto fluorescence at 535 nm (green) in HepG2 cell free culture (AID 720686).
A short description of experiment [8]: qHTS assay to test for compound auto fluorescence at 460 nm (blue) in HepG2 cells (AID 720687). The method, boiled down: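 Cells (2,000/well in MEM with 10% FBS) attached overnight at 37 C, then were exposed to compound or DMSO for 1 hr at 37 C, 5% CO2. Fluorescence read at Ex/Em 405/460 nm, expressed as triamterene-equivalent signal.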
The target of experiment [9] is Glucocorticoid receptor (Homo sapiens) (UniProt P04150). Kind of experiment: qHTS assay to identify small molecule agonists of the glucocorticoid receptor (GR) signaling pathway (AID 720691; active = well fitted activation curve with a large enough effect in the signal ratio in the repeat runs, not every such curve was filed as active; the % refers to the signal ratio). The method, boiled down: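 A HeLa cervical cancer line expressing GR and a glucocorticoid response element-driven beta-lactamase gene is treated with compounds for 18 h; LiveBLAzer B/G FRET substrate is then applied and fluorescence read.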

Experiment [10] has the same target. As to the kind of experiment: qHTS assay to identify small molecule antagonists of the glucocorticoid receptor (GR) signaling pathway (AID 720692; active = well fitted inhibition curve with a large enough effect in the signal ratio in the repeat runs, not every such curve was filed as active; the % refers to the signal ratio). The method, boiled down:
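GRE-bla HeLa line, dex-stimulated (5 nM final). Compound exposure 18 h, 37 C. Beta-lactamase FRET read after 2 h RT substrate.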

The nature of experiment [11]: qHTS assay to identify small molecule antagonists of the glucocorticoid receptor (GR) signaling pathway - cell viability counter screen (AID 720693). Note: nearly all actives have a fitted effect of over 55% in size.
Experiment [12] is described as follows: qHTS assay for identifying genotoxic compounds that show differential cytotoxicity against isogenic chicken DT40 cell lines with known DNA damage response pathways - wild type cell line (AID 743012). Note: nearly all actives have a fitted effect of over 60% in size. Note: potency is the fitted concentration of half-maximal effect. The method, boiled down:
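300 wt DT40 cells/well; cpd (DMSO) pintool-transferred after ~0.5 h at 37 C/5% CO2; 40 h incubation; CellTiter-Glo added, 30 min RT; luminescence read.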

The nature of experiment [13]: qHTS assay for identifying genotoxic compounds that show differential cytotoxicity against isogenic chicken DT40 cell lines with known DNA damage response pathways - Rev3 mutant cell line (AID 743014). Note: nearly all actives have a fitted effect of over 55% in size. Note: potency is the fitted concentration of half-maximal effect.
A short description of experiment [14]: qHTS assay for identifying genotoxic compounds that show differential cytotoxicity against isogenic chicken DT40 cell lines with known DNA damage response pathways - Rad54/Ku70 mutant cell line (AID 743015). Note: nearly all actives have a fitted effect of over 60% in size. Note: potency is the fitted concentration of half-maximal effect.
Experiment [15] is described as follows: qHTS assay to identify small molecule antagonists of the androgen receptor (AR) signaling pathway - cell viability counter screen (AID 743033; note: nearly all actives have a fitted effect of over 45% in size).
Experiment [16] is described as follows: qHTS assay to identify small molecule antagonists of the androgen receptor (AR) signaling pathway using the MDA cell line - cell viability counter screen (AID 743041; note: nearly all actives have a fitted effect of over 45% in size). The method, boiled down: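 In this qHTS counter assay, fluorescence intensity after CellTiter-Fluor addition indicated viability of MDA-kb2 AR-luc cells given compounds and R1881 for 16 h at 37C.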

The target in experiment [17] is Androgen receptor (Homo sapiens) (UniProt P10275). Kind of experiment: qHTS assay to identify small molecule antagonists of the androgen receptor (AR) signaling pathway (AID 743035; active = well fitted inhibition curve with a large enough effect in the signal ratio in the repeat runs, not every such curve was filed as active; the % refers to the signal ratio). The method, boiled down: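 In this cell-based reporter screen, compounds were tested in concentration series against R1881-activated HEK293 cells expressing beta-lactamase under UAS control; after 16 h at 37C, FRET substrate was added and fluorescence read 2 h later.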

Experiment [18] has the same target. Kind of experiment: qHTS assay to identify small molecule agonists of the androgen receptor (AR) signaling pathway (AID 743036; active = well fitted activation curve with a large enough effect in the signal ratio in the repeat runs, with a control signal flat, not every such curve was filed as active; the % refers to the signal ratio). In short, it runs like this:
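AR-bla HEK293 cells, 2,000/well; 4 h preincubation 37C/5% CO2; compound (DMSO) 16 h at 37C; LiveBLAzer B/G FRET substrate 2 h RT; fluorescence intensity read-out.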

Experiment [19] has the same target. Kind of experiment: qHTS assay to identify small molecule agonists of the androgen receptor (AR) signaling pathway using the MDA cell line (AID 743040; note: nearly all actives have a fitted effect of over 20% in size). The method, boiled down:
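Cell-based luciferase reporter: MDA-kb2, MMTV promoter (AR + GR response elements). 16 h compound exposure at 37C; ONE-Glo, 30 min RT, luminescence.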

Experiment [20] has the same target. As to the kind of experiment: qHTS assay to identify small molecule antagonists of the androgen receptor (AR) signaling pathway using the MDA cell line (AID 743042; note: nearly all actives have a fitted effect of over 55% in size). In short, it runs like this: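 MDA-kb2 cells (human breast carcinoma, stably carrying an MMTV-luciferase reporter responsive to AR and GR) were plated at 3,000 cells/well and preincubated 5 hr at 37C, then given compound plus R1881 agonist for 16 h. ONE-Glo luminescence was read.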

Molecules are shown by their SMILES. Records with an inconclusive call do not appear. Activity calls are given as the source filed them. Unless noted, calls come from the whole dose curve; as a rule, active = well fitted curve in the direction sought with a large enough effect in the repeat runs; inconclusive = weak or mixed curves; inactive = no such curve, though single readings can be large; an effect the other way counts as inactive or inconclusive.

Sequence of Glucocorticoid receptor (Homo sapiens) (P04150 whole entry, looked up): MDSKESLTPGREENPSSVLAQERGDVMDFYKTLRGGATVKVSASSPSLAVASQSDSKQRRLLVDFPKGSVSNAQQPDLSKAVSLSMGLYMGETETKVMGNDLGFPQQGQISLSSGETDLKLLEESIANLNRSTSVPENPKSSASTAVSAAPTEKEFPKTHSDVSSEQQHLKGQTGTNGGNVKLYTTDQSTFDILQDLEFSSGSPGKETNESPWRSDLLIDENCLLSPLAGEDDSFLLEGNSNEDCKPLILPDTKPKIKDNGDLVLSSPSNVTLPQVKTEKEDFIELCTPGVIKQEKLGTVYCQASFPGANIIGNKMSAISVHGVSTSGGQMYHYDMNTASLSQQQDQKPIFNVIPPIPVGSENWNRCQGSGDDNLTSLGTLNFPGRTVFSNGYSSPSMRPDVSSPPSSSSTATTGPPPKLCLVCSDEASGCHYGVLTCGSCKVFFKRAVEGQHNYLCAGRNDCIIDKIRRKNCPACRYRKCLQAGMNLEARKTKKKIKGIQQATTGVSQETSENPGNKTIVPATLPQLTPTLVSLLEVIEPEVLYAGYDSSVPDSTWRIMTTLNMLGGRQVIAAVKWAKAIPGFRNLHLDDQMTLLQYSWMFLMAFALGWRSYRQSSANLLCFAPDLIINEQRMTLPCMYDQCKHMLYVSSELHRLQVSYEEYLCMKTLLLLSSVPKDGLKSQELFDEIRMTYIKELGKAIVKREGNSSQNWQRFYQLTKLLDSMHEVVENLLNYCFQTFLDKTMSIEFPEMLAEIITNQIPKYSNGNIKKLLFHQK
Sequence of Androgen receptor (Homo sapiens) (P10275 whole entry, looked up): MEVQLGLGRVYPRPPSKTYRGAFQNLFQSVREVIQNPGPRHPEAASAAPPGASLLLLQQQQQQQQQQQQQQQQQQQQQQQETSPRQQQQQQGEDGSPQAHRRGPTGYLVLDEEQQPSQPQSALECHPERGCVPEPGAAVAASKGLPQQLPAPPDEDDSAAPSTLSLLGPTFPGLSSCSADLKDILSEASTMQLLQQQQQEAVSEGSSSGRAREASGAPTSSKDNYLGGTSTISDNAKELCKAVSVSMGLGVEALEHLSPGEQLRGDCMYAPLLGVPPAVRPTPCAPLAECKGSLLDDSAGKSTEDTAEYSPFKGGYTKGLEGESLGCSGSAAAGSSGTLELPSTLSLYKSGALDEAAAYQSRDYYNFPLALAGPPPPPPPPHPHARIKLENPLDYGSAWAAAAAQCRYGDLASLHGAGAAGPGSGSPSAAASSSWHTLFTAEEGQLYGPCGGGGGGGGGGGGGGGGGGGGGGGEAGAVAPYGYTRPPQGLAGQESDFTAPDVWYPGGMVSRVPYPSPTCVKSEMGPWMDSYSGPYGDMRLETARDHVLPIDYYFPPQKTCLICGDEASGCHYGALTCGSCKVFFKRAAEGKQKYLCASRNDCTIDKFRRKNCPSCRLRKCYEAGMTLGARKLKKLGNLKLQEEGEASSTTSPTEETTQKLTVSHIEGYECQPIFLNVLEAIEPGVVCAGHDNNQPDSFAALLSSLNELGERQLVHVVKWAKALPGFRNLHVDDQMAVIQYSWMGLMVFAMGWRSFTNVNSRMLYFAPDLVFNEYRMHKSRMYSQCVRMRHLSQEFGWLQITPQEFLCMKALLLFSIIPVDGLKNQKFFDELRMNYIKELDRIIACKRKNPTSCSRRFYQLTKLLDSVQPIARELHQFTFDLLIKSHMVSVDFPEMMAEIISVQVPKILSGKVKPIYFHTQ

In the case of `CCCCCCOC(=O)CCCCC`, the call in [1], in experiment [3], in experiment [4], in [5] and in experiment [7] was inactive. The Potency result in experiment [2], in experiment [6], in experiment [8], in experiment [9], in experiment [10] and in experiment [11] was “inactive” each time. Also, the Potency result in experiment [12], in experiment [13], in [14], in experiment [15] and in experiment [16] was “inactive” in each case.
On to `COc1ccc(C2C(=O)c3ccccc3C2=O)cc1`, for which the compound was classed as inactive in [1], in experiment [3], in experiment [4], in experiment [5] and in experiment [7]. Besides, the Potency entry in experiment [2], in [6], in [8], in [9], in experiment [10] and in [11] was “inactive” each time. Moreover, the Potency result in experiment [12], in experiment [13], in [14], in experiment [15] and in experiment [16] was “inactive” in each case.
For the compound `COc1ccc(N)c([N+](=O)[O-])c1`, the outcome in [1], in experiment [3], in experiment [4], in [5] and in experiment [7] was inactive. Also, the Potency result in experiment [2], in [6], in experiment [8], in [9], in [10] and in [11] was “inactive” each time. The Potency result in experiment [12], in experiment [13], in experiment [14], in [15] and in experiment [16] was “inactive” throughout.
As for `CCN(CC)CCOC(=O)C(c1ccccc1)c1ccccc1`, the result in experiment [1], in [3], in experiment [4], in experiment [5] and in experiment [7] was inactive. Further, the Potency entry in experiment [2], in [6], in [8], in experiment [9], in [10] and in experiment [11] was “inactive” in each case.
In the case of `CC(CCc1ccc(O)cc1)NCCc1ccc(O)c(O)c1` (stereo not given), the compound was classed as inactive in experiment [1], in [3], in experiment [4], in experiment [5] and in experiment [7]. Besides, the Potency result in experiment [2], in [6], in experiment [8], in experiment [9], in [10] and in experiment [11] was “inactive” each time. Moreover, the Potency entry in [15] is “inactive”. Moreover, the Potency was 13.3 µM (active) in experiment [12], 26.6 µM (active) in [13] and 23.7 µM (active) in experiment [14].
For `Cc1ccc(S(=O)(=O)NC(=O)NC2CCCCC2)cc1`, the result in experiment [1], in experiment [3], in experiment [4], in experiment [5] and in [7] was inactive. Besides, the Potency entry in [2], in [6], in [8], in experiment [9], in experiment [10] and in experiment [11] was “inactive” throughout. For the same compound, the Potency entry in experiment [12], in [13], in experiment [15] and in [16] was “inactive” in each case.
Take `c1ccc(CNc2ncnc3c2ncn3C2CCCCO2)cc1` (stereo not given): the result in experiment [1], in experiment [3], in [4], in experiment [5] and in experiment [7] was inactive. Besides, the Potency entry in experiment [2], in [6], in experiment [8], in experiment [9], in experiment [10] and in experiment [11] was “inactive” each time. For the same compound, the Potency result in experiment [15] and in experiment [16] was “inactive” in each case. Besides, the Potency in experiment [14] is 61.1 µM (active).
For `C=CC(=O)NC(C)C`, the call in experiment [1], in experiment [3], in [4], in [5] and in [7] was inactive. For the same compound, the Potency result in experiment [2], in [6], in [8], in experiment [9], in [10] and in [11] was “inactive” each time. Also, the Potency entry in experiment [12], in [14], in experiment [15] and in experiment [16] was “inactive” throughout.
As to `CS(=O)(=O)c1ccc([C@@H](C[C@H]2CCC(=O)C2)C(=O)Nc2cnccn2)cc1Cl`, the result in [1], in experiment [3], in [4], in experiment [5] and in experiment [7] was inactive. For the same compound, the Potency entry in [2], in [6], in experiment [8], in [9], in experiment [10] and in experiment [11] was “inactive” in each case. Also, the Potency result in [15] and in experiment [16] was “inactive” each time.
With `Nc1nc(-c2ccc([N+](=O)[O-])cc2)cs1`, the call in [1], in experiment [3], in experiment [4], in experiment [5] and in experiment [7] was inactive. Moreover, the Potency entry in [2], in experiment [6], in [8], in experiment [9], in [10] and in [11] was “inactive” in each case. The Potency entry in experiment [12], in experiment [14], in [15] and in [16] was “inactive” throughout.
With `COc1cc(S(=O)(=O)Nc2ccccc2)c(OC)cc1N`, the call in [1], in [3], in experiment [4], in experiment [5] and in [7] was inactive. Further, the Potency result in experiment [2], in experiment [6], in [8], in experiment [9], in experiment [10] and in experiment [11] was “inactive” in each case. The Potency result in experiment [14], in experiment [15] and in [16] was “inactive” each time.
As for `CCc1ccc(C)cc1`, the call in [1], in [3], in [4], in [5], in [7] and in experiment [18] was inactive. Also, the Potency entry in experiment [2], in experiment [6], in experiment [8], in experiment [9], in experiment [10] and in experiment [11] was “inactive” throughout. Further, the Potency result in experiment [12], in experiment [13], in experiment [15], in experiment [17], in experiment [19] and in [20] was “inactive” each time.
On to `CCCCCCCCCCCCCCCC(=O)OCC`, for which the call in experiment [1], in experiment [3], in [4], in experiment [5] and in experiment [7] was inactive. The Potency result in experiment [2], in [6], in [8], in experiment [9], in experiment [10] and in experiment [11] was “inactive” each time. The Potency entry in experiment [12], in experiment [13], in experiment [15] and in experiment [16] was “inactive” throughout.
Take `FC(F)(F)C(F)(F)C(F)(F)C(F)(F)CCI`: the compound was called inactive in [1], in experiment [3], in [4], in experiment [5] and in [7]. Moreover, the Potency entry in experiment [2], in [6], in [8], in experiment [9], in [10] and in [11] was “inactive” each time. For the same compound, the Potency result in experiment [12], in experiment [14], in experiment [15] and in [16] was “inactive” each time.
`O=C(C(=O)c1ccco1)c1ccco1`: the outcome in [1], in [3], in experiment [4], in experiment [5], in [7] and in [18] was inactive. Also, the Potency entry in experiment [2], in experiment [6], in [8], in experiment [9], in experiment [10] and in experiment [11] was “inactive” in each case. Further, the Potency result in [14], in experiment [15], in [17], in [19], in [16] and in [20] was “inactive” in each case.
As for `O=C(O)CCC(=O)OC[C@@H](NC(=O)C(Cl)Cl)[C@H](O)c1ccc([N+](=O)[O-])cc1`, the call in [1], in experiment [3], in experiment [4], in experiment [5] and in experiment [7] was inactive. Besides, the Potency result in experiment [2], in experiment [6], in experiment [8], in experiment [9], in experiment [10] and in experiment [11] was “inactive” each time. For the same compound, the Potency entry in experiment [13], in experiment [14] and in [16] was “inactive” each time.

For the origin of these results see PubChem BioAssay (Tox21).
